A selection: hits, their analogues and other compounds. The true share with any hit is near 4.1%.
DAX1 inh-1: DAX1 (NR0B1) inhibitors on StAR promoter, primary screen, cell-based, luminescence, SF-1 (NR5A1), full-length DAX-1; 1.1% of 370,000 active; HEK293T StAR-luciferase reporter, SF-1/DAX-1 repression relief; inhibition, % at 6.8 µM; AID 652010, 2013;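 active = inhibition above the mean over all tested compounds plus 3 SD, cut at about 3.6% in these data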;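 also: 0% = DAX-1 cells with DMSO and 100% = cells lacking DAX-1 with DMSO; higher inhibition means more luminescence from relief of DAX-1 repression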
hgDAF-12 ag: H. glycines DAF-12 receptor agonists, primary screen, cell-based, luminescence, HEK293, GAL4 fusion, UAS-luciferase; AID 687014, 2013; activation, % at 6.8 µM; Nuclear hormone receptor DAF-12 (Heterodera glycines), GAL4 fusion; 1.8% of 370,000 active; HEK293 GAL4-hgDAF12 UAS-luciferase reporter, agonist luminescence; normalized to butyrate control;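 active = activation above a cutoff set at the mean of all screened compounds plus 3 SD, cut at about 10% in these data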;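 also: 0% = DMSO wells and 100% = sodium butyrate wells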
hcDAF12 agonist: H. contortus DAF-12 nuclear receptor activators, primary screen, cell-based, luminescence, HEK293, lit1-tk-luc reporter | 1.4% of 370,000 active | activation, % at 6.8 µM | HEK293 hcDAF-12 lit1-tk-luc reporter; 0% DMSO, 100% Δ7-dafachronic acid;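 active = activation above the mean of all tested compounds plus 3 SD, cut at about 5.5% in these data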;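 also: 100% = response to 3 µM Δ7-dafachronic acid high control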
DAX1 inh-2: DAX1 (NR0B1) inhibitors, primary screen, cell-based, HEK293, Gal4-DAX1, luciferase luminescence | AID 504766, 2011 | Nuclear receptor subfamily 0 group B member 1 (Homo sapiens), P51843 | HEK293 Gal4-DAX1 luciferase reporter | 0.99% of 340,000 active | inhibition, % at 6.75 µM;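 active = inhibition above the mean over all tested compounds plus 3 SD, cut at about 4.2% in these data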;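 also: 0% = DAX1-transfected cells with DMSO and 100% = empty-vector control cells with DMSO; inhibition shows as a rise in luminescence from relieved DAX1 repression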
Target sequence (P51843 207-470 limits assumed): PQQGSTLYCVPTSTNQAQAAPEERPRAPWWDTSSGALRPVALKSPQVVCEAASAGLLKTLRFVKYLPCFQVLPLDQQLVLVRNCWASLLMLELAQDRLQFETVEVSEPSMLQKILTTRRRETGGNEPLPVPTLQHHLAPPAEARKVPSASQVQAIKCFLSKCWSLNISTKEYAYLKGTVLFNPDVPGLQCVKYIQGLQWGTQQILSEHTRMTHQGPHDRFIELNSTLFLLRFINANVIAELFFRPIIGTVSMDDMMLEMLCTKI
ssDAF12 agonist: S. stercoralis DAF-12 nuclear receptor activators, primary screen, cell-based, luminescence, HEK293, GRIP1 co-expression, lit1-tk-luc; activation, % at 6.8 µM; HEK293 ssDAF-12/GRIP1 lit1-tk-luc reporter; % of 3 µM dafachronic acid response; 1% of 370,000 active; Nuclear hormone receptor DAF-12 (Strongyloides stercoralis);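 active = activation above the mean over all tested compounds plus 3 SD, cut at about 0.9% in these data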;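 also: 0% = DMSO-only wells and 100% = 3 µM delta7-dafachronic acid wells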
DAX1 conf: DAX1 (NR0B1) inhibitors relieving SF-1 repression, confirmation, cell-based, luminescence, HEK293T, full-length DAX-1, SF-1 activated StAR promoter; shares compounds with DAX1 inh-1; HEK293T StAR-promoter luciferase reporter, SF-1/DAX-1 repression; inhibition, % at 6.8 µM; 87% of 2,400 active;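 active = inhibition above the average of every tested compound plus 3 SD, cut at about 3.8% in these data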;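 also: 0% = DAX-1 cells with DMSO and 100% = no DAX-1 control cells with DMSO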
SF1 mutant ctr: StAR reporter signal changes without DAX1, counter-screen for DAX1 inhibitor project, cell-based, luminescence, AF-2 mutant SF-1, transactivation | 78% of 2,400 active | HEK293 StAR-luciferase, SF-1 AF2 mutant | shares compounds with DAX1 inh-1 | AID 652136, 2013 | inhibition, % at 6.8 µM;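 active = inhibition above the mean of all tested compounds plus 3 SD, cut at about 3% in these data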;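 also: 0% = DAX-1 transfected cells with DMSO and 100% = cells without DAX-1 with DMSO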
The depositor's hits bear a star; nt = no result shown.

SMILES	DAX1 inh-1	hgDAF-12 ag	hcDAF12 agonist	DAX1 inh-2	ssDAF12 agonist	DAX1 conf	SF1 mutant ctr
Cc1ccnc(SCc2cc(=O)c(OC(=O)c3ccc(C#N)cc3)co2)n1	nt	-0.2	-0.1	nt	-1.7	nt	nt
O=C(Nc1nnc(-c2ccccc2Cl)o1)c1ccco1	0.0	9.9	3.8	0.3	-0.6	nt	nt
CC(C)(C)c1ccc(-c2nnc(SCC(=O)Nc3ccc(S(=O)(=O)Nc4nccs4)cc3)n2-c2ccc(Cl)cc2)cc1	0.6	2.9	-1.3	nt	-1.0	nt	nt
CCN1CCCCC(NC(=O)c2ccccc2)C1=O (stereo not drawn)	1.0	-2.3	-0.3	nt	-0.6	nt	nt
O=c1cc(-c2ccccc2)oc2cc(O)c(O)c(O)c12	5.5*	10.4	3.5	1.9	-1.4	9.6*	5.1*
CC(=O)c1cccc(NC(=O)COc2ccccc2)c1	0.6	4.5	-2.1	1.2	-1.1	nt	nt
Cc1nc2c(cc1C#N)C(=O)c1ccccc1-2	0.9	-0.5	-0.7	0.4	-1.3	nt	nt
NC(=O)c1ccccc1N/C=C/C(=O)c1ccc(F)cc1	5.2*	10.8*	3.5	1.4	0.1	9.7*	6.4*
Cc1cc(C(=O)CSc2nc3ccc(Cl)cc3[nH]2)c(C)n1C	0.1	-1.6	0.6	0.0	-0.7	nt	nt
Cc1c(CCNC=O)cc(C)c2c3c(oc12)CCCC3	4.9*	6.7	1.3	5.3*	-0.2	6.5*	5.8*
COc1ccc(Cc2nc3ccc(C(=O)N4CCCC4)cc3o2)cc1	8.3*	10.6*	2.4	2.8	1.1*	9.2*	3.4*
O=C(CSc1nnc(NC(=O)c2ccccc2)s1)NCC1CCCO1 (stereo not drawn)	6.2*	7.2	1.9	0.0	-0.2	4.2*	4.3*
CN(C)CCCN1CC(=O)N2CCc3ccc(Br)cc3C2CC1=O (stereo not drawn)	0.8	0.3	0.8	nt	-1.0	nt	nt
O=C(COc1ccccc1Cl)Nc1ccc2[nH]c(=O)[nH]c2c1	-1.2	-2.7	-2.1	-0.5	-1.6	nt	nt
C#CCNC(=O)C[C@@H]1C(=O)N(CC=C)/C2=C/CCCCC[C@]21C(=O)OCC	0.9	-0.7	0.9	nt	-1.5	nt	nt
O=C1CCCc2nc(N3CCN(C(=O)c4ccco4)CC3)ncc21	5.7*	5.3	1.8	2.3	0.5	5.9*	3.4*
CN(C(=O)c1cccc(NC(=O)Cc2ccc(NC(=O)C3CCN(C(=O)C4CC4)CC3)cc2)c1)C1CCC1	5.0*	-0.4	0.8	-1.9	-0.2	1.5	2.3
CCOC(=O)C1CSCCS(=O)(=O)N1Cc1ccc(C)cc1 (stereo not drawn)	1.2	-2.3	0.2	nt	-0.5	nt	nt
O=C(c1cccs1)N1CCN(C(=O)c2cn(-c3ccccc3)nc2-c2ccccc2)CC1	7.7*	6.9	1.2	1.3	-0.4	5.8*	3.4*
C[C@@H]1CN([C@@H](C)CO)C(=O)CCCn2nncc2CO[C@H]1CN(C)C(=O)Nc1cccc(Oc2ccccn2)c1	-0.4	1.3	0.0	0.7	-0.8	nt	nt

Screens from PubChem.
